Measurements taken from PubChem BioAssay AID602358 (National Center for Advancing Translational Sciences (NCATS), 2012).
Results filed as inconclusive are left out. Values without a mark were called inactive. The source made the active and inactive calls. Calls come from the whole dose curve; as a rule, active = well fitted inhibition curve with a large enough effect; inconclusive = small, poorly fitted or top-dose-only effect; inactive = flat fitted curve, though single readings scatter.

molecular target: Luciferin 4-monooxygenase (Photinus pyralis) (UniProt P08659); experiment: FLuc inhibitory activity for the follow-up compounds in a biochemical assay with Km concentrations of substrate and 500microM CoASH; details: purified FLuc, Km substrates + 500 uM CoASH, luminescence; series mostly up to 57.5 µM; activity change, negative = inhibition: at the top concentration
Sequence (P08659 whole entry, looked up): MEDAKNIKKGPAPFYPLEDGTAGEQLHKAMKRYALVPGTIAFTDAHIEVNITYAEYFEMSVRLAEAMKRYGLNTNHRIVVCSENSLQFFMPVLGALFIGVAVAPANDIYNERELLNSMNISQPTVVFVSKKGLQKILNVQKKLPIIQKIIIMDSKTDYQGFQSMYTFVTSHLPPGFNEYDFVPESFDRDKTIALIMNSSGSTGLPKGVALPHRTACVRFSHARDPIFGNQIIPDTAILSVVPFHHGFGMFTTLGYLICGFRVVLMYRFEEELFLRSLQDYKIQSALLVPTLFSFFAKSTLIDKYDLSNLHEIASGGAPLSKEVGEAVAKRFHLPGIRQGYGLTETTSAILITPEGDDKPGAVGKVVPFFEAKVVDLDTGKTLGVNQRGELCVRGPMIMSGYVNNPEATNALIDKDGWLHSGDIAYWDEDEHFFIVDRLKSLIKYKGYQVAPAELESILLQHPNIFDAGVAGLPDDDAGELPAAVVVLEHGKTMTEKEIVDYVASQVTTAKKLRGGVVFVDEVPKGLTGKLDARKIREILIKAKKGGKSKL
Excerpt: NCGC Assay Overview: Firefly (Photinus pyralis) luciferase is one of the most commonly used transcriptional reporters. It is considered one of the more dynamically responsive reporters - that is, responsive to changes in reporter transcription - as it requires no post-translational modifications and is enzymatically active directly after protein synthesis (Wood, 1998). With no endogenous expression in mammalian cells and without the requirement of external excitation, it offers very little background signal, thus generally providing excellent signal to background for most assays. Previous profiling work to determine the prevalence of compounds that affect FLuc enzymatic activity (PubChem AID 411) identified that ~3% of the MLSMR library (then at ~72K) inhibited FLuc. […] Of the compounds identified in this profile that inhibited FLuc, 151 compounds were selected for further analysis, in an effort to better understand their mode of inhibiting FLuc. The assay described here was to determine the activity of the compounds in an FLuc assay that contained KM concentrations of substrates and 500uM CoASH.
NCGC Assay Protocol Summary: Reagents: 50mM Tris acetate, pH 7.5; 10mM Mg acetate; 10uM D-luciferin (Sigma #L9504); 10uM ATP; 0.01% Tween-20; 0.05% BSA; 10nM P. pyralis luciferase (Sigma #L9506); 500 uM CoASH Control compounds used were two known firefly luciferase inhibitors (3-(5-(3-chlorophenyl)-1,2,4-oxadiazol-3-yl)benzoic acid and 5-(2-fluorophenyl)-3-phenyl-1,2,4-oxadiazole), and DMSO. Three microliters containing firefly luciferase substrates in buffer (final concentrations: 50mM Tris acetate, pH 7.5, 10mM Mg acetate, 0.01% Tween-20, 0.05% BSA, 10uM D-luciferin, 10uM ATP, and 500 uM CoASH) are dispensed into each well of a Greiner white, solid-bottom 1536-well format plate using a flying reagent dispenser (FRD). These assay plates were then treated with 23nL of compound or DMSO using a Kalypsys pin tool, which allows for delivery of a 12-point intraplate titration of each compound to the assay plate (quantitative HTS), with a final compound concentrations ranging from approximately ~60uM to 0.3nM. One microliter of firefly luciferase in 500mM Tris-acetate buffer was then delivered by FRD to each well for a final enzyme concentration of 10nM. Luciferase activity was then measured using a ViewLux CCD imager (PerkinElmer), with an average exposure time of 2-30 seconds (2X binning, medium/high gain).

Structure (SMILES) | Potency | activity change, negative = inhibition [%]
Cc1ccc2nc(-c3ccc(N)cc3)sc2c1 | 32.6 nM (active) | 
COc1ccc2nc(NC(=O)CCc3nc(-c4ccccc4F)no3)sc2c1 |  | -17.4
CCOc1ccc2nc(NC(=O)Cc3cccs3)sc2c1 | 5800 nM (active) | 
CCc1noc(C)c1C(=O)Nc1nc2ccc(OC)cc2s1 | 13000 nM (active) | 
Nc1ccccc1-c1nc2ccccc2s1 | 3260 nM (active) | 
O=C(O)c1ccc(NC(=O)c2cccc(NC(=O)c3cccs3)c2)cc1 | 5800 nM (active) | 
O=C(Nc1ccc(-c2nc3ccccc3s2)cc1)C1=COCCO1 | 25.9 nM (active) | 
O=C(Nc1ccccc1C(=O)O)c1cc(S(=O)(=O)Nc2ccccc2)ccc1Cl |  | -4.97
O=C(Cc1ccc(Cl)cc1)Nc1cccc(C(=O)Nc2ccccc2C(=O)O)c1 | 25900 nM (active) | 
Nc1ccc(-c2nc3ccc(N)cc3s2)cc1 | 116 nM (active) | 
O=C(Cc1ccccc1)Nc1ccccc1C(=O)Nc1ccc(C(=O)O)cc1 |  | -13.8
CC(=O)Nc1cccc(C(=O)Nc2ccccc2C(=O)O)c1 | 20600 nM (active) | 
CC(=O)Oc1ccc(C(=O)Nc2ccccc2C(=O)Nc2cccc(C(=O)O)c2)cc1 | 2590 nM (active) | 
CC(=O)Oc1ccc(C(=O)Nc2ccccc2C(=O)Nc2ccc(C(=O)O)cc2)cc1 | 1460 nM (active) | 
CC(=O)Nc1cccc(-c2nc3ccccc3s2)c1C | 13000 nM (active) | 
O=C(O)c1cccc(NC(=O)c2ccc(COc3ccc(Cl)cc3)cc2)c1 | 18300 nM (active) | 
O=C(O)c1cccc(NC(=O)c2ccccc2NC(=O)c2ccco2)c1 | 20600 nM (active) | 
O=C(Nc1ccccc1C(=O)O)c1cccc(NC(=O)c2ccco2)c1 | 6510 nM (active) | 
COc1ccc(-c2nc3ccccc3s2)cc1O | 32.6 nM (active) | 
CN(C)c1cccc(C(=O)Nc2ccc(-c3nc4ccccc4s3)cc2)c1 | 1460 nM (active) | 

Structure (SMILES) | Potency | activity change, negative = inhibition [%]
O=C(Nc1ccccc1-c1nc2ccccc2s1)c1ccc(Br)o1 |  | -3.85
COc1ccc(C(=O)Nc2nc3ccc(OC)cc3s2)cc1 | 580 nM (active) | 
CCOc1ccc2nc(NC(=O)c3ccccc3)sc2c1 | 206 nM (active) | 
CC(C)c1ccc(-c2nc3ccccc3s2)cc1 | 13 nM (active) | 
COc1ccc2nc(NC(=O)CCc3ccc(OC)c(OC)c3)sc2c1 |  | -17.3
CC(C)(C)C(=O)Nc1ccc(-c2nc3ccccc3s2)cc1 | 10.3 nM (active) | 
Cc1ccc(C(=O)Nc2cccc(C(=O)O)c2)cc1 | 3660 nM (active) | 
Cc1c(NC(=O)C(C)(C)C)cccc1-c1nc2ccccc2s1 | 1460 nM (active) | 
O=C(Nc1ccccc1-c1nc2ccccc2s1)c1cccnc1 |  | -9.13
O=C(Nc1ccccc1C(=O)O)c1cccc(NC(=O)c2ccc(Br)o2)c1 | 10300 nM (active) | 
O=C(Nc1ccccc1C(=O)O)c1cccc(S(=O)(=O)N2CCCC2)c1 | 18300 nM (active) | 
O=C(Nc1ccccc1C(=O)O)c1cc(S(=O)(=O)NCc2ccccc2)ccc1Cl |  | -9.7
COc1ccc(C(=O)Nc2ccccc2C(=O)Nc2ccccc2C(=O)O)cc1 | 116 nM (active) | 
Cc1ccc(C(=O)Nc2cccc(C(=O)O)c2)cc1S(=O)(=O)N1CCCCC1 | 3660 nM (active) | 
COc1cc(OC)cc(C(=O)Nc2ccccc2-c2nc3ccccc3s2)c1 |  | -5.72
Cc1ccc(C(=O)O/N=C(\N)c2ccccn2)cc1 | 9.2 nM (active) | 
O=C(Nc1ccccc1C(=O)O)c1ccc(NC(=O)C2CC2)cc1 | 730 nM (active) | 
CCOc1ccc2nc(NC(=O)c3cccnc3)sc2c1 | 1300 nM (active) | 
Nc1ccc2nc(-c3ccccc3)sc2c1 | 58 nM (active) | 
COc1ccccc1C(=O)Nc1ccc(C(=O)O)cc1 |  | -27.9
